Activity calls are given as the source filed them. The calls were made as follows: active = hit-call score of the fitted dose curve at least 0.9, where 1 is the maximum; inactive = score below 0.9.
Tests used:
[1] = ATG_ISRE_CIS: Attagene CIS-FACTORIAL HepG2 Assay for human Interferon Regulatory Factor 1 (IRF1) binding to an Interferon-Stimulated Response Element (ISRE) (AID 2282948); conditions: HepG2 ISRE cis-reporter (Attagene), mRNA transcription readout; actives raise or lower the signal
Procedure, shortened: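 HepG2 cells transiently transfected with multiplexed cis-promoter reporter units; after 24 h compound exposure, reporter mRNA quantified by RT-PCR, FAM labelling, HpaI digestion and capillary electrophoresis. Bidirectional fit versus DMSO baseline.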

[2] = ATG_M_32_CIS: Attagene CIS-FACTORIAL HepG2 Assay for M32 Transcription Factor (Internal Marker) (AID 2282949); conditions: HepG2 Attagene cis-factorial M32 reporter, mRNA; actives raise or lower the signal;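 also: background control marker of the multiplexed CIS panel rather than a real target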
Procedure, shortened: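 Following 24 h chemical exposure of HepG2 cells transiently expressing cis-promoter reporter constructs, reporter transcript levels were determined by RT-PCR with fluorescent labelling and capillary electrophoresis, then fitted bidirectionally against DMSO.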

[3] = ATG_M_06_CIS: Attagene CIS-FACTORIAL HepG2 Assay for M06 Transcription Factor (Internal Marker) (AID 2282950); conditions: HepG2 Attagene CIS-FACTORIAL M06 internal marker reporter; actives raise or lower the signal
Procedure, shortened: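 Measured 24 h post-dosing in transiently transfected HepG2 cells, this internal-marker endpoint reports reporter mRNA via RT-PCR with fluorescent primer extension and capillary electrophoresis. DMSO served as negative control and baseline for bidirectional fitting.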

[4] = biological target: Hypoxia-inducible factor 1-alpha (Homo sapiens) (UniProt Q16665); experiment: ATG_HIF1a_CIS: Attagene CIS-FACTORIAL HepG2 Assay for human Hypoxia Inducible Factor 1 (HIF1A) (AID 2282951); conditions: HepG2 Attagene cis-factorial HIF1a reporter transcription; actives raise or lower the signal
Procedure, shortened: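 Dosed 24 h, transfected HepG2 cells yielded total RNA whose reporter transcripts were RT-PCR-amplified and sized by capillary electrophoresis using fluorescent labelling; DMSO defined baseline, with gain and loss of signal both fitted.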

[5] = biological target: Hepatocyte nuclear factor 6 (Homo sapiens) (UniProt Q9UBC0); experiment: ATG_HNF6_CIS: Attagene CIS-FACTORIAL HepG2 Assay for human Hepatocyte Nuclear Factor 6 (HNF6) (AID 2282952); conditions: HepG2 Attagene cis-factorial HNF6 reporter transcription; actives raise or lower the signal
Procedure, shortened: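 Multiplexed mRNA reporter assay in transfected HepG2; 24 h dosing; RT-PCR plus capillary electrophoresis fluorescence; DMSO-referenced bidirectional curve fitting.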

[6] = ATG_MRE_CIS: Attagene CIS-FACTORIAL HepG2 Assay for human Metal Responsive Element (MRE) (AID 2282954); conditions: HepG2 MRE cis-reporter transcription, Attagene multiplex; actives raise or lower the signal
Procedure, shortened: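 HepG2 cells transiently transfected with multiple cis-element reporter units measure endogenous MTF1-driven transcription. After 24 h compound exposure, reporter mRNA is quantified by RT-PCR with 6-FAM labelling, HpaI digestion and capillary electrophoresis; bidirectional fits versus DMSO.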

[7] = ATG_PBREM_CIS: Attagene CIS-FACTORIAL HepG2 Assay for human Phenobarbital-responsive Enhancer Module (PBREM) (AID 2282955); conditions: HepG2 PBREM cis-reporter, Attagene multiplexed transcription; actives raise or lower the signal
Procedure, shortened: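 Transfected liver-derived HepG2 cells exposed 24 h; PBREM reporter transcript quantified via RT-PCR and capillary electrophoresis, with activity in either direction referenced to DMSO.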

[8] = biological target: Paired box protein Pax-6 (Homo sapiens) (UniProt P26367); experiment: ATG_Pax6_CIS: Attagene CIS-FACTORIAL HepG2 Assay for human Paired Box 6 (PAX6) (AID 2282956); conditions: HepG2 CIS-FACTORIAL PAX6 reporter transcription, RNA readout; actives raise or lower the signal
Procedure, shortened: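 HepG2 cells transiently transfected with multiplexed cis-promoter reporter units (endogenous TF activity) were dosed for 24 h. Reporter mRNA was quantified by RT-PCR, 6-FAM labeling, HpaI digestion and capillary electrophoresis; bidirectional fitting versus DMSO baseline.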

[9] = ATG_PXRE_CIS: Attagene CIS-FACTORIAL HepG2 Assay for human Pregnane X Receptor Element (PXRE) (AID 2282957); conditions: HepG2 Attagene CIS-FACTORIAL PXRE reporter, mRNA; actives raise or lower the signal
Procedure, shortened: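 Cells: HepG2, transiently transfected reporter units under cis promoter control. Exposure: 24 h. Detection: reporter mRNA via RT-PCR/CE fluorescence; bidirectional fitting, DMSO-referenced.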

[10] = ATG_PPRE_CIS: Attagene CIS-FACTORIAL HepG2 Assay for human Peroxisome Proliferator-activated Response Element (PPRE) (AID 2282958); conditions: HepG2 PPRE cis-element reporter, Attagene transcription factor profiling; actives raise or lower the signal
Procedure, shortened: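 Measured endpoint: PPRE-controlled reporter mRNA, detected by RT-PCR and capillary electrophoresis fluorescence, from transiently transfected HepG2 cells 24 h after dosing. Curves fitted in both directions using DMSO baseline.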

[11] = ATG_RORE_CIS: Attagene CIS-FACTORIAL HepG2 Assay for human RAR-related Orphan Receptor Element (RORE) (AID 2282959); conditions: HepG2 Attagene cis-factorial RORE reporter, mRNA; actives raise or lower the signal
Procedure, shortened: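 Transiently transfected HepG2 reporter cells were treated 24 h. Reporter transcripts were detected by RT-PCR and capillary electrophoresis, with bidirectional fitting against DMSO.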

[12] = ATG_Sox_CIS: Attagene CIS-FACTORIAL HepG2 Assay for human SRY-box transcription factor (SOX) (AID 2282960); conditions: HepG2 Attagene cis-factorial SOX reporter, mRNA; actives raise or lower the signal
Procedure, shortened: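 Gain- or loss-of-signal endpoint, fitted bidirectionally with DMSO as negative control. Based on reporter mRNA from transfected HepG2 cells harvested 24 h post-treatment and quantified via RT-PCR and capillary electrophoresis.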

[13] = biological target: Transcription factor Sp1 (Homo sapiens) (UniProt P08047); experiment: ATG_Sp1_CIS: Attagene CIS-FACTORIAL HepG2 Assay for human Specificity Protein 1 (Sp1) (AID 2282961); conditions: HepG2 Sp1 cis-reporter transcription, actives raise or lower the signal
Procedure, shortened: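 Endpoint reflects endogenous Sp1 transcriptional activity, not an exogenous fusion protein: HepG2 cells with transfected cis-regulated reporters, 24 h dosing, RT-PCR/capillary electrophoresis mRNA read-out, DMSO-normalised bidirectional fit.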

[14] = ATG_SREBP_CIS: Attagene CIS-FACTORIAL HepG2 Assay for human Sterol Regulatory Element Binding (SREBP) (AID 2282962); conditions: HepG2 Attagene cis-factorial SREBP reporter, mRNA; actives raise or lower the signal
Procedure, shortened: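 HepG2 cells transiently transfected with multiplexed cis-element reporter units report endogenous transcription factor activity. After 24 h of chemical exposure, reporter mRNA was quantified by RT-PCR, 6-FAM labelling, HpaI digestion and capillary electrophoresis; bidirectional fits used DMSO as baseline.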

[15] = biological target: Signal transducer and activator of transcription 3 (Homo sapiens) (UniProt P40763); experiment: ATG_STAT3_CIS: Attagene CIS-FACTORIAL HepG2 Assay for human Signal Transducer and Activator of Transcription 3 (STAT3) (AID 2282963); conditions: HepG2, Attagene cis-factorial STAT3 reporter transcription; actives raise or lower the signal
Procedure, shortened: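 HepG2 cells transiently transfected with cis-element-driven multiple reporter transcription units; after 24 h chemical exposure, reporter mRNA measured by RT-PCR, 6-FAM primer-extension labelling, HpaI digestion and capillary electrophoresis. Bidirectional fitting versus DMSO baseline.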

[16] = ATG_TA_CIS: Attagene CIS-FACTORIAL HepG2 Assay for human TA Basal Promoter (AID 2282964); conditions: HepG2 Attagene CIS-factorial TA basal promoter reporter; actives raise or lower the signal
Procedure, shortened: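 Cis-factorial format in HepG2: reporters report endogenous factors, not chimeric Gal4 fusions. After 24 h treatment, reporter transcripts were measured by RT-PCR-capillary electrophoresis fluorescence, analysed bidirectionally versus DMSO.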

[17] = ATG_TCF_b_cat_CIS: Attagene CIS-FACTORIAL HepG2 Assay for human T-Cell-Factor with beta-catenin (TCF/b-cat) (AID 2282965); conditions: HepG2 TCF/beta-catenin cis-reporter transcription, actives raise or lower the signal
Procedure, shortened: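 Using capillary electrophoresis as the read-out, labelled reporter cDNA fragments from transiently transfected HepG2 were sized and quantified. Exposure lasted 24 hours; activity in either direction was referenced to DMSO.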

[18] = biological target: Heat shock factor protein 1 (Homo sapiens) (UniProt Q00613); experiment: ATG_HSE_CIS: Attagene CIS-FACTORIAL HepG2 Assay for human Heat Shock Transcription Factor 1 (HSE) (AID 2282953); conditions: HepG2 HSE cis-reporter, Attagene RNA transcription; actives raise or lower the signal
Procedure, shortened: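 Reporter mRNA induction in HepG2 is measured 24 h after dosing, using transiently transfected multiplexed cis-regulated reporter units. Signal comes from capillary electrophoresis of labelled RT-PCR products, with DMSO as negative control.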

Measured: AC50

Sequence of Signal transducer and activator of transcription 3 (Homo sapiens) (P40763 whole entry, looked up): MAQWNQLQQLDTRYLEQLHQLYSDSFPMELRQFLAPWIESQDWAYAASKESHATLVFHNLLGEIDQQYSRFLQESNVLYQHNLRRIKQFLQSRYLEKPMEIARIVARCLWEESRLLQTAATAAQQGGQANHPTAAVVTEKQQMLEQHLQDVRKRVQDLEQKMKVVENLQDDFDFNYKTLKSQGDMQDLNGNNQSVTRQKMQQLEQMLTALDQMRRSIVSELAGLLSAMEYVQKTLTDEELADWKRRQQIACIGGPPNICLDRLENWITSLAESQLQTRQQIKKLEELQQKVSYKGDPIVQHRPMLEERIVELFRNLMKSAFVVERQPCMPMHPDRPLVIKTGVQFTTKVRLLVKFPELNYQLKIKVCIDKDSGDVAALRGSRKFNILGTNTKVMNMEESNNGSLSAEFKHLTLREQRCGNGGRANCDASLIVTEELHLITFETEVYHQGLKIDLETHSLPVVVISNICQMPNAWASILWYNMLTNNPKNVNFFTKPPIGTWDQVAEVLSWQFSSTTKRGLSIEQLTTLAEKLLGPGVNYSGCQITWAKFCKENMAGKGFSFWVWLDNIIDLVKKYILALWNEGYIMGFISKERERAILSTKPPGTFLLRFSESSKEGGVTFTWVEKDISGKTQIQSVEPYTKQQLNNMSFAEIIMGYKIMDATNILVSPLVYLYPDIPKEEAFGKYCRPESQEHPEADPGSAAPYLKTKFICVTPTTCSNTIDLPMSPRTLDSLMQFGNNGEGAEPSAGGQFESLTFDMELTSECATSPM
Sequence of Transcription factor Sp1 (Homo sapiens) (P08047 whole entry, looked up, the tested form may be a part): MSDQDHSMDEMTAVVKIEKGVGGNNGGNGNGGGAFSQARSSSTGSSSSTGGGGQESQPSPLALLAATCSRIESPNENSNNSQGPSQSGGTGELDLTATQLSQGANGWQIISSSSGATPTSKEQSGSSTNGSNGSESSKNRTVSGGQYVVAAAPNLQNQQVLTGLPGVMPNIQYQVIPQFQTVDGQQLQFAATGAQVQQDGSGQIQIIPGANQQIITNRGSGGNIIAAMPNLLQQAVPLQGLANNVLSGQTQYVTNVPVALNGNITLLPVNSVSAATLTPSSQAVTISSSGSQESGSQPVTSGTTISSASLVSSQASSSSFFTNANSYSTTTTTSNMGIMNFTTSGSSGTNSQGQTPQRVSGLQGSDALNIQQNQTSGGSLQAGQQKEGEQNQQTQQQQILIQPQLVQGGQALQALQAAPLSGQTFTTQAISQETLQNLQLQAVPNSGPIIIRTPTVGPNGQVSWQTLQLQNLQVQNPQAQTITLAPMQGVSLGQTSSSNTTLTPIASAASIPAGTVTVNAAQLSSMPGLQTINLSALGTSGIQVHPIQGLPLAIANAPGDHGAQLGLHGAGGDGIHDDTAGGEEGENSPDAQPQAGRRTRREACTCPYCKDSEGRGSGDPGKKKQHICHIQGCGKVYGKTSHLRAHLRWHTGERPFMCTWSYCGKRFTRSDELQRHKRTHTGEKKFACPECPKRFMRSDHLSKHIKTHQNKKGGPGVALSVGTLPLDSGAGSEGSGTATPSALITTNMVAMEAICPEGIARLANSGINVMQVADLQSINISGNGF
Sequence of Hepatocyte nuclear factor 6 (Homo sapiens) (Q9UBC0 whole entry, looked up): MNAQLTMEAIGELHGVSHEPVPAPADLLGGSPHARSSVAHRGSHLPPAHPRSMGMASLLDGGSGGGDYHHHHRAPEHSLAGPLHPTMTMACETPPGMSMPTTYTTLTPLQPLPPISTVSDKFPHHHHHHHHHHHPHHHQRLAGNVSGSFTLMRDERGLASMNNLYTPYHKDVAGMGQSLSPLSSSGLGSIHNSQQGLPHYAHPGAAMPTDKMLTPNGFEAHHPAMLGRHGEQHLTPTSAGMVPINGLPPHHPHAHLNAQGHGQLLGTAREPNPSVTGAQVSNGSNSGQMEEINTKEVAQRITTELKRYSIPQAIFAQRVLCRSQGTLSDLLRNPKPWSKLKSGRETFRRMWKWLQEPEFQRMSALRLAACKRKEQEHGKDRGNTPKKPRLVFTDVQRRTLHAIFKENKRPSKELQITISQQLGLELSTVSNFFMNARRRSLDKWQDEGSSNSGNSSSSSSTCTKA
Sequence of Heat shock factor protein 1 (Homo sapiens) (Q00613 whole entry, looked up): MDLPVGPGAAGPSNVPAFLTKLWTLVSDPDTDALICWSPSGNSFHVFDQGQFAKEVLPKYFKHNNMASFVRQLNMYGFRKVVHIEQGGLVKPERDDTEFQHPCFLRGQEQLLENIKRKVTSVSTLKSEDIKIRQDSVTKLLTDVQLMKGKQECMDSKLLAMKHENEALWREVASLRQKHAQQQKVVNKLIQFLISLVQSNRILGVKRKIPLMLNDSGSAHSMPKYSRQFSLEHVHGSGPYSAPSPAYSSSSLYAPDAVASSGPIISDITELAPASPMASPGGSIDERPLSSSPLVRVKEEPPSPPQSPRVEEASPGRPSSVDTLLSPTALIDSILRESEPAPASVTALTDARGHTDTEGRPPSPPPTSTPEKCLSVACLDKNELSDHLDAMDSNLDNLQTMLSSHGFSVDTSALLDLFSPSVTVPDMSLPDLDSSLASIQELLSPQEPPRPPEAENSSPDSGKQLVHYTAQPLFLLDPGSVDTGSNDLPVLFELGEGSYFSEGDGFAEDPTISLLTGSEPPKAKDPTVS
Sequence of Paired box protein Pax-6 (Homo sapiens) (P26367 whole entry, looked up): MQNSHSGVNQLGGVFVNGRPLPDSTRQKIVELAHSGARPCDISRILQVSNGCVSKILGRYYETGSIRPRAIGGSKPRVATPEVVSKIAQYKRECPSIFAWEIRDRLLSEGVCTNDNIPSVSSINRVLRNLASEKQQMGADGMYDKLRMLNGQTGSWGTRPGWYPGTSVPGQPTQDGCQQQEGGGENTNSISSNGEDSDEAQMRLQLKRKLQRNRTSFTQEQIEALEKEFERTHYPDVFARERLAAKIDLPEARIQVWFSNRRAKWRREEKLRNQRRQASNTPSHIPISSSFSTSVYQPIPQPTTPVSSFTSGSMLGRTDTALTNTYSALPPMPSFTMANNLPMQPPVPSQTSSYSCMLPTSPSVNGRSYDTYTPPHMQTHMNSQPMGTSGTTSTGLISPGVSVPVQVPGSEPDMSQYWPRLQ
Sequence of Hypoxia-inducible factor 1-alpha (Homo sapiens) (Q16665 whole entry, looked up): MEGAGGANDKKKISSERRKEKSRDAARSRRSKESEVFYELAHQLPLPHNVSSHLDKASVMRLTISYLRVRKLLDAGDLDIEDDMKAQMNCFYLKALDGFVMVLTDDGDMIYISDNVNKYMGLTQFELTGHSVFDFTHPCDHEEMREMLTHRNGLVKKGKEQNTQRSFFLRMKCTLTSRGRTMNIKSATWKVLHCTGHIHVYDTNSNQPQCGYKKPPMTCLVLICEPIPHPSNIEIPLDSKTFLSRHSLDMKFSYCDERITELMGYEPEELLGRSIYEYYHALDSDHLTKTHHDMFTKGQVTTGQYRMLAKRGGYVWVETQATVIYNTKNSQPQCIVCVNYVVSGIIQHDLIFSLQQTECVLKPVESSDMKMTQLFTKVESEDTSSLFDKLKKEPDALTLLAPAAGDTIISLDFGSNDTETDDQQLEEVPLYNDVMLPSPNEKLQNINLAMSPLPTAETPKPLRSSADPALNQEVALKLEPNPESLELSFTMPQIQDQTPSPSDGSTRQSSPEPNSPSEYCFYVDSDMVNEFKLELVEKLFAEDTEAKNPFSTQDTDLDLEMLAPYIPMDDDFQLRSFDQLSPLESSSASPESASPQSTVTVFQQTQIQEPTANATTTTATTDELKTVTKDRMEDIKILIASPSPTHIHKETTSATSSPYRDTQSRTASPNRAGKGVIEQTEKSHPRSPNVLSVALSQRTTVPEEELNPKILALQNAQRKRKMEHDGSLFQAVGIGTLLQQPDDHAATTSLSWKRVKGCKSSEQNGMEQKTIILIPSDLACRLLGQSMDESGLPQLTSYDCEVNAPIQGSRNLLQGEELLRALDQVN

OCCOc1cccc(OCCO)c1
not listed: [18]
inactive: all other assays above

CCCCOCCOCCOCCOCCO
active: [9] 27.5 µM
not listed: [5] | [7]
inactive: all other assays above

CCCCCC(CO)CCC (centres undefined)
not listed: [7] | [9] | [14]
inactive: all other assays above

CC(CN1c2ccccc2Sc2ccccc21)N(C)C (centres undefined)
active: [6] 40.7 µM | [8] 44 µM
not listed: [4] | [9] | [10] | [17]
inactive: all other assays above

CC(C)[C@@H]1CC[C@@H](C)CC1=O
active: [4] 38.4 µM
not listed: [1] | [5] | [7] | [9] | [10] | [18]
inactive: all other assays above

Nc1nc2ccc([N+](=O)[O-])cc2s1
active: [1] 77.4 µM | [9] 19.8 µM | [10] 45.6 µM
not listed: [4] | [11]
inactive: all other assays above

CC(C)(C)c1cc(CCC(=O)NN)cc(C(C)(C)C)c1O
active: [6] 186 µM | [9] 10.2 µM
not listed: [1]
inactive: all other assays above

C=C(C)[C@@H]1CC[C@@H](C)C[C@@H]1O
not listed: [7] | [9] | [10] | [11] | [15] | [16]
inactive: all other assays above

CC(C)=CCO
active: [9] 47.2 µM
not listed: [1] | [4] | [7]
inactive: all other assays above
